Experimental data taken from paper PMC7819943, “Rice protein-binding microarrays: a tool to detect cis-acting elements near promoter regions in rice”.
Over roughly 68,000 sequences, “fluorescence intensity (a.u.)” has its median near 9,100; the highest 2% begin near 16,000. The entries come from a sample that favours the highest values as a whole.

These sequences were tested against OsWRKY34 (Oryza sativa, UniProt Q0JBA9 1-250) (assay: protein-binding microarray (RPBM); PBS, 2% BSA, 51.3 ng/ul salmon testes DNA, 50 uM zinc acetate, 200 nM TF, 25 C, 1 h; high values mean tight binding). Settings: protein: recombinant; tags: N-terminal polyhistidine and DsRed monomer fusion (pET32a); label: CyDye5-dUTP incorporated in the synthesized complementary strand; 3' TTTTT single-stranded linker to array surface; dsDNA, one strand shown.
OsWRKY34, sequence (Q0JBA9 entry or part of it): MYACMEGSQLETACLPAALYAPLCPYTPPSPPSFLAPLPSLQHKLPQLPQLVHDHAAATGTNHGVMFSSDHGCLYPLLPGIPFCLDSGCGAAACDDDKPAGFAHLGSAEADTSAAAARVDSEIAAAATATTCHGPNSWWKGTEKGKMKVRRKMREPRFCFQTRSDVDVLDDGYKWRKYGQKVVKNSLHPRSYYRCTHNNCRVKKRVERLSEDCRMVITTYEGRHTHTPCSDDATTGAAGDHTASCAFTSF
How it was run: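 Transcription factors, each fused N-terminally to a polyhistidine tag and DsRed, were expressed in E. coli BL21-CodonPlus and purified on Ni–NTA. A custom Agilent array was made double-stranded by primer extension with Cy5-dUTP and blocked with 2% BSA. It was incubated with 200 nM protein in PBS, 2% BSA, salmon testes DNA and 50 µM zinc acetate at 25 °C for 1 h, then washed. The binding signal is per-feature fluorescence intensity (arbitrary units) read on an Axon 4000B scanner.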
“TCTTTTTTCTCTTCTTCTTCTCCTCCATTCCATTCCATTTCGGAGTCACCTAGTGCAG” was tested, and the binding signal was 8930 fluorescence intensity (a.u.).
“CTTATTTGTAGCTTCCTTTTTTTTTCCTTTTTCTTTTATTCGGAGTCACCTAGTGCAG” was tested, and the binding signal was 10400 fluorescence intensity (a.u.).
For “AGCTTCTTTTTCTGTGATAGCAATACTGCCTCGAGGAGGACGGAGTCACCTAGTGCAG”, the binding signal was 8950 fluorescence intensity (a.u.).
In the case of “TACTACTGTACTACTCTCAGTCTCTCGGCTTCTAGACTAGCGGAGTCACCTAGTGCAG”, the binding signal is reported as 8600 fluorescence intensity (a.u.).
With “TTCTCTTGCTTCCTTTTTGGTCATTTGAGATAGCTTTATCCGGAGTCACCTAGTGCAG” the binding signal was 10300 fluorescence intensity (a.u.).
“ATGATAGGTCCTGGACTCACAAGTTATTGAGAACGGCACGCGGAGTCACCTAGTGCAG” was tested, and the binding signal was 50900 fluorescence intensity (a.u.).
“ACAGCGACCTTTTGCTGCAAAGCTTTGTTGGGTTTGGGCTCGGAGTCACCTAGTGCAG” was tested, and the binding signal was 8470 fluorescence intensity (a.u.).
“AGTATTGTTTTCTCGCTGTCTCTATCCAAATCTTTGAAAACGGAGTCACCTAGTGCAG” was tested, and the binding signal was 17200 fluorescence intensity (a.u.).
In the case of “TTGGTGAGGGTTTGGGTTTGGTGGTGGAGTGGAGTGGAGTCGGAGTCACCTAGTGCAG”, the binding signal is reported as 10700 fluorescence intensity (a.u.).
In the case of “CGGCGGTGGTCTCCGCCGTTGGATCTGGGCGTTGACTTGTCGGAGTCACCTAGTGCAG”, the binding signal is reported as 9160 fluorescence intensity (a.u.).
For “TCCTCTTCTGTTTTTCTGTTTTTTTTCGTTTCTCTTCCCTCGGAGTCACCTAGTGCAG”, the binding signal was 13300 fluorescence intensity (a.u.).
For “AGGTTCACAATCTATCCGACTTTTGATTTTCTTTCAATTCCGGAGTCACCTAGTGCAG”, the binding signal was 9110 fluorescence intensity (a.u.).
With “AATTTTGATAGATGTGGGATGTGTTGTAATTTGTAAATTTCGGAGTCACCTAGTGCAG” the binding signal was 8270 fluorescence intensity (a.u.).
In the case of “ATATATATATATATATATATATATATATATATGCGCAGAGCGGAGTCACCTAGTGCAG”, the binding signal is reported as 9140 fluorescence intensity (a.u.).
In the case of “GCGGGATCGCGCGGGCGGCGGCGGCGGCGGGGAGGGGATGCGGAGTCACCTAGTGCAG”, the binding signal is reported as 16900 fluorescence intensity (a.u.).
With “TAGCTTTGGAGGAGGAGGAGGAGGAGGGGCGCGAGCCATGCGGAGTCACCTAGTGCAG” the binding signal was 10800 fluorescence intensity (a.u.).
In the case of “CGATCGGAGGAGGAGGCGGCGGGGAGGGAGGAGGAGGATGCGGAGTCACCTAGTGCAG”, the binding signal is reported as 10800 fluorescence intensity (a.u.).
For “TTGAGAGCTGGAGGCGCAGGCTGGGATCGGCGGAGCCATGCGGAGTCACCTAGTGCAG”, the binding signal was 63200 fluorescence intensity (a.u.).
For “GGCGGCGGCGGAGGAGGAGGAGGGGAGGGGAGCACGAGCGCGGAGTCACCTAGTGCAG”, the binding signal was 17400 fluorescence intensity (a.u.).
In the case of “ATATATATATATATATATATATAGAGAGAGAGAGAGAGACCGGAGTCACCTAGTGCAG”, the binding signal is reported as 8980 fluorescence intensity (a.u.).
With “GGGCGAGGAGCAGCGGCGGGCGGGCGGATGAGGGGCGGCGCGGAGTCACCTAGTGCAG” the binding signal was 11400 fluorescence intensity (a.u.).
In the case of “ATATATATATATATATATATATATATATAGAGCGCGCACTCGGAGTCACCTAGTGCAG”, the binding signal is reported as 21200 fluorescence intensity (a.u.).
For “CGATCGGGCCGCGGCGCGAGGGAGGGGATCGGTGCGCGCGCGGAGTCACCTAGTGCAG”, the binding signal was 8060 fluorescence intensity (a.u.).
For “GGCGGCGGAGGAGGAGGAGGCGCGAGGGGAGGCGAGCATGCGGAGTCACCTAGTGCAG”, the binding signal was 8150 fluorescence intensity (a.u.).
With “GGAGGAGAGCTTGGTGGTGCGCTGATCGGCGGATGCGGGGCGGAGTCACCTAGTGCAG” the binding signal was 8490 fluorescence intensity (a.u.).
With “CGCTCTCTTGTTGACCACCTCGCGTTGCACTGGGCCAGCCCGGAGTCACCTAGTGCAG” the binding signal was 9490 fluorescence intensity (a.u.).
“GCTGCTGGTGGTGGTAGTAGGACTTGGGGCTCGTGTTGTGCGGAGTCACCTAGTGCAG” was tested, and the binding signal was 9720 fluorescence intensity (a.u.).
For “TCGTAGGGTGCGGGGTGGCTGCCTGTCTCCTTCGCCTCGCCGGAGTCACCTAGTGCAG”, the binding signal was 9680 fluorescence intensity (a.u.).
In the case of “ATCACCAGTTGCCATTCTGTCACCTCAACTTAGAACATACCGGAGTCACCTAGTGCAG”, the binding signal is reported as 8290 fluorescence intensity (a.u.).
In the case of “CAAACGTACTCCTACTCTCCAAGCAGCCTATATAAACCACCGGAGTCACCTAGTGCAG”, the binding signal is reported as 8590 fluorescence intensity (a.u.).
With “TTTCACCTAGTCCTAGCCTAATTCGTCTATCTTTATCAATCGGAGTCACCTAGTGCAG” the binding signal was 9710 fluorescence intensity (a.u.).
“CGCTGCTTTTGCTGCTGCTGTTGATGATGCATCCCATTCCCGGAGTCACCTAGTGCAG” was tested, and the binding signal was 9140 fluorescence intensity (a.u.).
For “TGCGGGGCGCAAGGCGCGCGGTAGGGGAGGGGTTAGCGCTCGGAGTCACCTAGTGCAG”, the binding signal was 8190 fluorescence intensity (a.u.).
“GGGAGCGGGTGGGAGTGGCCGGCGCGGAGGACGACGGCGGCGGAGTCACCTAGTGCAG” was tested, and the binding signal was 8280 fluorescence intensity (a.u.).
In the case of “AGCTGAGGGGCGGCGGCGGCTGGCAAGGGGCGGCGGCGGCCGGAGTCACCTAGTGCAG”, the binding signal is reported as 10900 fluorescence intensity (a.u.).
In the case of “GGTTCTTCTGAGCGGGGCCGGGGCGGGGCGGCAGCTGGGGCGGAGTCACCTAGTGCAG”, the binding signal is reported as 30000 fluorescence intensity (a.u.).
“GTAGCAATGGGCGGCGGGGAGCGGGGCTGAGCGGCAGCCGCGGAGTCACCTAGTGCAG” was tested, and the binding signal was 8150 fluorescence intensity (a.u.).
With “GGCGGCGGCGGCGGGGCGGCGTGGCGCCGAGGGAGGGGAACGGAGTCACCTAGTGCAG” the binding signal was 12500 fluorescence intensity (a.u.).
With “GGCCGGTAGGGGTAGAACGGTCATTTCGTGCGCGGGGAGGCGGAGTCACCTAGTGCAG” the binding signal was 9810 fluorescence intensity (a.u.).
“CGGAGGCATGGGGAGGCTGCTGCGGCGCCAATTGTGGCCACGGAGTCACCTAGTGCAG” was tested, and the binding signal was 8860 fluorescence intensity (a.u.).
With “TATTTTAGTGCAAGGGGCGGGCGGGCGCGGTAGAAGTCAACGGAGTCACCTAGTGCAG” the binding signal was 18200 fluorescence intensity (a.u.).
For “GGCGTGGGGAGGCGGAGGGAGGGAGGGGAGCGGCTGCGCACGGAGTCACCTAGTGCAG”, the binding signal was 17700 fluorescence intensity (a.u.).
For “GCTGGGAGGGAGGAGCGGGAGGCGGCGCGGCGCGTGGAGGCGGAGTCACCTAGTGCAG”, the binding signal was 8580 fluorescence intensity (a.u.).
In the case of “CGCGCGCGCGCGCGTACGTGGGAACAGAGAGCGGCGCCGACGGAGTCACCTAGTGCAG”, the binding signal is reported as 27900 fluorescence intensity (a.u.).
